Only some compounds are listed: those with a hit (about 3.5% of all), similar ones and a draw of the others.
ANO1 block: inhibitors of mouse TMEM16A calcium-activated chloride channel; normalized B-score (activity score, 25-100; higher = stronger inhibition) at 10 µM; AID 588511; Q8BHY3; HEK293 TMEM16A/YFP iodide influx fluorescence, ionomycin; 310,000 compounds, 1.2% hits;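 active means ratio plate-corrected score three or more library SD toward inhibition, starting fluorescence score within five deviations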;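 further: score derived from kinetic fluorescence span divided by baseline fluorescence per well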
KCNK9 block: blocks the human KCNK9 two-pore domain potassium channel | HEK293 KCNK9, FluxOR thallium flux fluorescence; active compounds read low | B-score at 10 µM | 310,000 compounds, 1.2% hits | Q9NPC2;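 active means ratio B-score over 3 SD below the library mean, with starting fluorescence within 5 SD of its mean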;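 further: negative B-score means less thallium flux so channel inhibition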
TMEM16A act: mouse TMEM16A channel activation, primary screen. 340,000 compounds, 0.3% hits. HEK293 TMEM16A/YFP-H148Q/I152L, iodide quench fluorescence; active compounds read low. Q8BHY3. B-score at 10 µM;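 active means fluorescence-ratio B-score plate-corrected deviation score at least 3 library SD below zero, with starting fluorescence score within 5 deviations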;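 further: channel opened by trigger with iodide after compound preincubation; score built on the fluorescence ratio of max minus min over baseline; more negative score means more quench and so TMEM16A activation or potentiation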
KCNK3 block: human KCNK3 channel inhibition, primary screen; O14649; CHO-KCNK3 thallium flux, FluxOR fluorescence; active compounds read low; B-score at 10 µM; 340,000 compounds, 0.84% hits; AID 602410;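 active means B-score under library mean minus 4 SD, starting fluorescence ratio at most library mean plus 5 SD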;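 further: more negative B-score means stronger inhibition of thallium flux through KCNK3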
Kir21 inh: Kir2.1 (mouse) channel inhibition; HEK293-Kir2.1, FluxOR thallium flux fluorescence; active compounds read low; AID 1672; B-score at 10 µM; 310,000 compounds, 0.85% hits;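 active means fluorescence ratio B-score at or below minus 3 SD of library scores, with starting-brightness B-score within 2 SD, cut at about -4.2 in these data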;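 further: channel flux triggered by added potassium and thallium sulfate stimulus; B-score of peak minus minimum fluorescence over baseline after thallium stimulus; more negative B-score means stronger Kir2.1 block with less thallium influx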
KCNK9 block conf: confirmation of human KCNK9 potassium channel inhibitors; shares compounds with KCNK9 block; HEK293 KCNK9 cells, FluxOR thallium flux fluorescence; inhibition, % at 10 µM; 4,900 compounds, 43% hits;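 active means thallium signal inhibited by more than 5 SD of the compound-free buffer control wells, on both duplicate plates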
Kir2-1 spec: selectivity of KCNK9 modulators against mouse Kir2.1; shares compounds with KCNK9 block; 4,900 compounds, 4% hits; Kir2.1 cells, FluxOR thallium flux fluorescence; AID 492993; inhibition, % at 10 µM;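 active means thallium signal drop more than 5 SD beyond the mean of the no-compound control wells, seen in both duplicate plates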;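 further: signal is fluorescence rise after thallium addition divided by baseline fluorescence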
HEK293 Tl ctr: non-induced cell nonspecific activity of KCNK9 modulators | non-induced KCNK9-HEK293, FluxOR thallium flux | shares compounds with KCNK9 block | inhibition, % at 10 µM | 4,900 compounds, 40% hits;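 active means thallium signal drop beyond 5 SD of the untreated control mean, on both duplicate plates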
TMEM16A reconf: reconfirmed blocker of mouse TMEM16A calcium-activated chloride channel | 2,300 compounds, 39% hits | shares compounds with ANO1 block | HEK293 TMEM16A/YFP-H148Q, iodide quench fluorescence; ionomycin added to raise cell calcium | inhibition, % at 10 µM | AID 652189;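 active means mean duplicate percent inhibition, scaled so buffer wells are 0 and the reference blocker 100, over three buffer SD above buffer mean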
TMEM16A Ca cntr: alters calcium mobilization in TMEM16A HEK293 cells, counter-screen; shares compounds with ANO1 block; TMEM16A/YFP HEK293, Fluo4 calcium mobilization; calcium response (% of ionomycin), % at 10 µM; 2,300 compounds, 2% hits;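 active means duplicate-averaged calcium signal over 20% of the ionomycin maximum, relative to buffer baseline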;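 further: each well's signal is peak minus trough fluorescence divided by its pre-addition baseline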
YFP-HEK293 quench: counter-screen for TMEM16A inhibitors: effect in parental YFP-HEK293 cells | shares compounds with ANO1 block | iodide YFP quench, ionomycin | YFP ratio F(max-min)/F0 at 10 µM | 2,300 tested, under 10 active | AID 652233;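 active means yellow fluorescent protein signal ratio exceeding the buffer control mean by over 5 SD of those controls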;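 further: ratio is mean of duplicate wells from kinetic YFP trace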
ClC-1 rat inh: selectivity of TMEM16A inhibitors: inhibition of rat ClC-1 chloride channel. shares compounds with ANO1 block. CHO ClC-1-YFP, iodide influx fluorescence quench; iodide control reads 0, buffer control 100. ratio percent, % at 10 µM. 2,300 tested, under 10 active;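 active means duplicate-mean ratio percent above the mean of iodide-only control wells, which defines zero, plus 5 of their SD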;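 further: higher percent means stronger block of ClC-1 iodide influx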
Target sequence (P35524 whole entry, looked up): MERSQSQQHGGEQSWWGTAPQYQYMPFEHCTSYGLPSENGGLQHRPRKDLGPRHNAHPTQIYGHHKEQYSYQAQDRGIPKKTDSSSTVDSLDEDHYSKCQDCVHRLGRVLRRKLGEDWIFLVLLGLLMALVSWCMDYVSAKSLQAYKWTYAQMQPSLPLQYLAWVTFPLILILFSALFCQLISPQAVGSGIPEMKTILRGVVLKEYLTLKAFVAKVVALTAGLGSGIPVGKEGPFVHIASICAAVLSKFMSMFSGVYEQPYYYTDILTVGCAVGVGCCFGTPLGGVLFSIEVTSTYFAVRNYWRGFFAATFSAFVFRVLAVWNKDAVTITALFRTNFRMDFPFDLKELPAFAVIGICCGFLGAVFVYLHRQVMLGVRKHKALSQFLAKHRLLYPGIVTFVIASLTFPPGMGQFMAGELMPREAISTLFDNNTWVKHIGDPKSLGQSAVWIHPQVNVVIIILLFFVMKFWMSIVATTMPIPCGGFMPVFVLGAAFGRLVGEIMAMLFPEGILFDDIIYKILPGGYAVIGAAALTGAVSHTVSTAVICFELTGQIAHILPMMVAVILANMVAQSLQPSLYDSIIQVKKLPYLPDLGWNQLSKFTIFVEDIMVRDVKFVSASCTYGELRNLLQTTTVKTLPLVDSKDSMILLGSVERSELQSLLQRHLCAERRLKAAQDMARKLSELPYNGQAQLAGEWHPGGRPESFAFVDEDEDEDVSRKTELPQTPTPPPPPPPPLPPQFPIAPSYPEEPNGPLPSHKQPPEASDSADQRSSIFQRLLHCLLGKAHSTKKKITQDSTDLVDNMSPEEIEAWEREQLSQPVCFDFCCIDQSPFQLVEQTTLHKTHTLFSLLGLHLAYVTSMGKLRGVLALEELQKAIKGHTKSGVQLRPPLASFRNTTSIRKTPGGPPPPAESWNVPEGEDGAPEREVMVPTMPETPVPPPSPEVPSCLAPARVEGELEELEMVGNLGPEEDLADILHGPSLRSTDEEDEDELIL
A number is an active result; n = inactive; x = no result given.

SMILES	ANO1 block	KCNK9 block	TMEM16A act	KCNK3 block	Kir21 inh	KCNK9 block conf	Kir2-1 spec	HEK293 Tl ctr	TMEM16A reconf	TMEM16A Ca cntr	YFP-HEK293 quench	ClC-1 rat inh
COc1ccc(C(=O)C2CCCN(C(=O)c3cccc(N(C)C)c3)C2)cc1OC (stereo not drawn)	n	n	n	n	n	n	n	n	x	x	x	x
Cc1sc2nc(SCc3ccc(C(=O)O)cc3)n(Cc3ccco3)c(=O)c2c1C	25	n	n	n	n	n	n	n	30.5%	n	n	n
C[C@H](CO)N1C[C@H](C)[C@@H](CN(C)S(=O)(=O)c2cccs2)Oc2c(NS(=O)(=O)c3ccccc3)cccc2C1=O	x	x	n	n	x	x	x	x	x	x	x	x
COc1ccc(Br)cc1CN(C)CC(=O)Nc1ccccc1Cl	n	-8.7	n	n	-5.4	34%	36%	36%	x	x	x	x
COc1ccc(OCC(=O)Nc2c3c(nn2C(C)(C)C)CSC3)cc1	n	-14	n	n	n	57%	n	24%	x	x	x	x
CCOC(=O)c1ccccc1N/C=C/C(=O)c1ccccc1	100	-15.8	n	n	n	69.0%	n	35.5%	n	n	n	n
CCOc1ccccc1N1CCN(C(=O)c2cc3c(C)cc(C)cc3[nH]2)CC1	n	-8.3	n	n	n	n	n	n	x	x	x	x
CCc1cccc(OCC(=O)Nc2ccc(C)c(S(=O)(=O)N3CCCCCC3)c2)c1	100	n	n	n	n	n	n	33.0%	n	n	n	n
COc1ccc(OC)c(Nc2cc(-c3ccccc3)nc(N)n2)c1	n	-8.2	x	x	n	32%	n	n	x	x	x	x
COc1cc2c(cc1OC)C(C)N(C(=O)c1ccc(Br)o1)CC2 (stereo not drawn)	n	n	n	n	n	x	x	x	x	x	x	x
CCOc1ccc(N2C(=O)Nc3ccccc3C2(O)C(=O)N2CCN(c3ccccn3)CC2)cc1 (stereo not drawn)	n	n	n	n	n	x	x	x	x	x	x	x
Cc1ccc(NC(=S)NNC(=O)c2cccc([N+](=O)[O-])c2)cc1Cl	25	n	n	n	n	n	n	n	23.5%	n	n	n
Cc1ccc(C2CC2C(=O)NNC(=S)Nc2cccc(Cl)c2)cc1 (stereo not drawn)	25	n	n	n	n	n	n	n	23.0%	n	n	n
COc1ccc(OC(C)C(=O)N(C)Cc2nc(-c3cccc(C)c3)no2)cc1 (stereo not drawn)	n	n	n	n	n	n	n	n	x	x	x	x
CC1=CC(C)C2(COC(=O)Nc3ccccc3)COC(C)C1C2C (stereo not drawn)	n	n	n	n	n	n	n	n	x	x	x	x
O=C(NC1CC2CCCC(C1)N2C(=O)Nc1ccccc1F)C1CC1 (stereo not drawn)	n	n	n	n	n	x	x	x	x	x	x	x
CCn1c(SCC(=O)N/N=C(/C)c2ccncc2)nc2ccccc21	n	n	n	n	n	x	x	x	x	x	x	x
CCOc1ccc2oc(C(=O)OCC(=O)NC3CC3)c(C)c2c1	n	n	n	n	n	x	x	x	x	x	x	x
CC(=O)N1c2ccccc2C2CCCC[C@@H]21 (stereo partly drawn)	x	x	n	n	x	x	x	x	x	x	x	x
CCOC(=O)c1c(NC(=O)c2nn(CC)cc2Br)c(C#N)nn1-c1ccccc1	100	-9.35	n	n	n	30.5%	n	33.0%	n	n	n	n
Cc1[nH]n(-c2ccc(Br)cc2)c(=O)c1/C=N/NC(=O)c1ccccc1	100	n	n	n	n	n	n	n	21.0%	n	n	n
Cc1ccc(-c2csc(NC(=O)CSC3=NCCS3)n2)cc1	100	n	n	n	n	n	n	n	51.0%	n	n	n
Cc1csc2nc(CSc3nc4ccccc4o3)c(Br)n12	25	-12	n	n	n	n	n	46%	x	x	x	x
Cc1cccc(C(=O)Nc2ccc(O)cc2)c1	n	n	n	n	n	x	x	x	x	x	x	x
COc1cc2c(cc1OC)CN(c1ccc(-c3ccccc3OC)nn1)CC2	n	n	n	n	n	x	x	x	x	x	x	x
SMILES	ANO1 block	KCNK9 block	TMEM16A act	KCNK3 block	Kir21 inh	KCNK9 block conf	Kir2-1 spec	HEK293 Tl ctr	TMEM16A reconf	TMEM16A Ca cntr	YFP-HEK293 quench	ClC-1 rat inh
CCn1c(=O)n(CCOC)c(=O)c2c3c(sc21)CCCC3	n	n	n	n	n	x	x	x	x	x	x	x
O=C(Nc1cccc(F)c1)C1CCCN(S(=O)(=O)c2ccc(-n3cnnn3)cc2)C1 (stereo not drawn)	n	n	n	n	n	x	x	x	x	x	x	x
COc1ccc(C(C)(C)C)cc1NC(=O)CNc1cccc2ccccc12	n	n	n	n	n	n	n	n	x	x	x	x
CC1(C)CNC(=O)c2sc(NC(=O)c3ccccc3Cl)nc2C1	n	n	n	n	n	x	x	x	x	x	x	x
COc1ccc(S(=O)(=O)Nc2cccc(S(=O)(=O)N3CCCCCC3)c2)cc1	n	-8.2	n	n	n	42%	n	28%	x	x	x	x
Cc1cccc(OCCC(=O)Nc2ccc(C)c(S(=O)(=O)N3CCCCC3)c2)c1	25	n	n	n	n	n	n	n	34.0%	n	n	n
CCOc1ccc(NC(=O)C23CC4CC(C2)CC(c2ccccc2)(C4)C3)cc1	n	n	n	n	n	n	n	n	x	x	x	x
O=C(Nc1nc(-c2ccccc2)ns1)c1cccs1	n	n	n	n	n	x	x	x	x	x	x	x
CCCCC(OC(=O)CN1C(=O)COc2ccccc21)C(=O)NC1CCCCC1 (stereo not drawn)	n	n	n	n	n	x	x	x	x	x	x	x
Cc1ccc(N2C(=O)CC(Sc3nccc(C)n3)C2=O)cc1 (stereo not drawn)	n	n	n	n	n	x	x	x	x	x	x	x
CC1=C(C(=O)c2ccccc2)C(c2ccc(OC(F)F)cc2)NC(=S)N1 (stereo not drawn)	n	n	n	n	n	x	x	x	x	x	x	x
CNc1nc(SCc2ccccc2Cl)nc2c1CCCC2	100	-10.8	n	n	n	27.5%	n	37.5%	56.0%	n	n	n
COC(=O)c1cc(NC(=O)C(C)c2ccc(CC(C)C)cc2)ccc1O (stereo not drawn)	25	n	n	n	n	n	n	n	21.5%	n	n	n
CCOc1ccc(NC(=S)NC23CC4CC(CC(C4)C2)C3)cc1	n	n	n	n	n	x	x	x	x	x	x	x

From PubChem BioAssay
